# Assay results as given in the supplement of paper PMC8728848.
# This is one part of a sample in which the strongest signals are shown more often than they occur.
# B1: PX9937B-bvu-524-33-524 (Bacteroides vulgatus) (protein)
# chain: GTAYWKNPDQFTAFNTGLHALLREKSYNFFLLGEPRADIYGDNPIGGEASQGMERLPFNTINKENVGISNYGDMYKIINQINQMIAKTTETTILTEATQNYYLGEAYGMRAYLYFHLLRSWGDVVLYLDYTEGQNLDLSNITKGVSPATEVMEQIKKDIQASENAFGSDYSFKLGRHFWSAAATQMLKGEAYLWSGRQMNGGNSDYTIAKNAFENVKKADVGLVTSSFKDIFSFENKKNKEMIFTIHNGKDEYEMWGGYYRMRLIPAQDKMVKIYCDENGNSFVGTPDAQLNGLTQLQVRREFYFKGFRNNDTRWTTSLKAVYKKDAQGVVSYFGPITYKFQGTMLEGGSTRSFLDDFPIYRYADCLLQLAMAKVLLGEDPTEEINAVRERAYGSKYFNEHKAEIAYPNDNDPEFYTDNKWMKPDNAGALEAILKERLREFMFEGKRWYDIRLLGWDYVHQYSSAEQSRLLWPIDAGTLTNNSALKQTPGYE
# Key:
# Assay in all cases: glycan array binding signal (z-score within array); higher = stronger binding
# Conditions in all cases: glycan notation: IUPAC condensed, linker removed
# [1] = target: Gal6S(b1-4)GlcNAc6S
# How it was run: (§1)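 Arrays were curated from the Consortium for Functional Glycomics database, 3228 in total, and kept only where the protein sequence was available. Binding is expressed as a within-array Z-score. This score was averaged across arrays of the same protein sequence at different concentrations or buffers and across linkers, and negative values can be read as non-binding.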
# [2] = target: GalNAc(a1-3)GalNAc
# How it was run: as §1
# [3] = target: GalNAc(b1-4)GlcNAc(b1-3)GalNAc(b1-4)GlcNAc
# How it was run: as §1
# [4] = target: GalNAc3S(b1-4)GlcNAc
# How it was run: as §1
# [5] = target: GlcNAc(a1-4)Gal(b1-4)GlcNAc(b1-3)Gal(b1-4)GlcNAc
# How it was run: as §1
# [6] = target: GlcNAc(a1-4)Gal(b1-4)GlcNAc(b1-3)Gal(b1-4)[Fuc(a1-3)]GlcNAc(b1-3)Gal(b1-4)[Fuc(a1-3)]GlcNAc
# How it was run: as §1
# [7] = target: GlcNAc(b1-2)[GlcNAc(b1-4)]Man(a1-3)[GlcNAc(b1-4)][GlcNAc(b1-2)[GlcNAc(b1-6)]Man(a1-6)]Man(b1-4)GlcNAc(b1-4)[Fuc(a1-6)]GlcNAc
# How it was run: as §1
# [8] = target: GlcNAc(b1-3)Gal(b1-4)GlcNAc(b1-3)Gal(b1-4)GlcNAc(b1-3)Gal(b1-4)GlcNAc(b1-3)Gal(b1-4)GlcNAc(b1-2)Man(a1-3)[GlcNAc(b1-3)Gal(b1-4)GlcNAc(b1-3)Gal(b1-4)GlcNAc(b1-3)Gal(b1-4)GlcNAc(b1-3)Gal(b1-4)GlcNAc(b1-2)Man(a1-6)]Man(b1-4)GlcNAc(b1-4)[Fuc(a1-6)]GlcNAc
# How it was run: as §1
# [9] = target: GlcNAc(b1-3)Man
# How it was run: as §1
# [10] = target: Kdn(a2-3)Gal(b1-3)GlcNAc
# How it was run: as §1
# [11] = target: Kdn(a2-3)Gal(b1-4)[Fuc(a1-3)]GlcNAc
# How it was run: as §1
# [12] = target: Kdn(a2-6)Gal(b1-4)GlcNAc
# How it was run: as §1
# [13] = target: Neu5Ac(a2-3)Gal(b1-3)GalNAc(b1-3)Gal(a1-4)Gal(b1-4)Glc
# How it was run: as §1
# [14] = target: Neu5Ac(a2-3)Gal(b1-3)GalNAc(b1-4)[Neu5Ac(a2-3)]Gal(b1-4)Glc
# How it was run: as §1
# [15] = target: Neu5Ac(a2-3)Gal(b1-3)[Fuc(a1-4)]GlcNAc(b1-3)Gal(b1-3)[Fuc(a1-4)]GlcNAc
# How it was run: as §1
# [16] = target: Neu5Ac(a2-3)Gal(b1-3)[Fuc(a1-4)]GlcNAc(b1-3)Gal(b1-4)[Fuc(a1-3)]GlcNAc
# How it was run: as §1
# [17] = target: Neu5Ac(a2-3)Gal(b1-4)GlcNAc(b1-3)Gal(b1-4)[Fuc(a1-3)]GlcNAc
# How it was run: as §1
# [18] = target: Neu5Ac(a2-3)[Neu5Ac(a2-6)]GalNAc
# How it was run: as §1
# [19] = target: Neu5Ac(a2-6)Gal(b1-4)GlcNAc(b1-2)Man(a1-3)[Neu5Ac(a2-6)Gal(b1-4)GlcNAc(b1-2)Man(a1-6)]Man(b1-4)GlcNAc(b1-4)[Fuc(a1-6)]GlcNAc
# How it was run: as §1
# [20] = target: Neu5Ac(a2-6)Gal(b1-4)GlcNAc(b1-2)Man(a1-6)[GlcNAc(b1-2)Man(a1-3)]Man(b1-4)GlcNAc(b1-4)GlcNAc
# How it was run: as §1
# [21] = target: Neu5Ac(a2-8)Neu5Ac(a2-3)Gal(b1-3)GalNAc(b1-4)[Neu5Ac(a2-8)Neu5Ac(a2-3)]Gal(b1-4)Glc
# How it was run: as §1
# [22] = target: Neu5Ac(a2-8)Neu5Gc(a2-3)Gal(b1-4)GlcNAc
# How it was run: as §1
binder,measurement,setting,value
B1,glycan array binding signal (z-score),[1],-0.297
same,glycan array binding signal (z-score),[2],-0.035
same,glycan array binding signal (z-score),[3],-0.144
same,glycan array binding signal (z-score),[4],-0.324
same,glycan array binding signal (z-score),[5],-0.254
same,glycan array binding signal (z-score),[6],0.453
same,glycan array binding signal (z-score),[7],-0.459
same,glycan array binding signal (z-score),[8],5.78
same,glycan array binding signal (z-score),[9],0.006
same,glycan array binding signal (z-score),[10],-0.588
same,glycan array binding signal (z-score),[11],-0.28
same,glycan array binding signal (z-score),[12],-0.409
same,glycan array binding signal (z-score),[13],-0.124
same,glycan array binding signal (z-score),[14],0.323
same,glycan array binding signal (z-score),[15],-0.529
same,glycan array binding signal (z-score),[16],-0.189
same,glycan array binding signal (z-score),[17],0.162
same,glycan array binding signal (z-score),[18],-0.279
same,glycan array binding signal (z-score),[19],0.782
same,glycan array binding signal (z-score),[20],0.042
same,glycan array binding signal (z-score),[21],-0.231
same,glycan array binding signal (z-score),[22],5.74
